Records with an inconclusive call do not appear. Values without a mark were called inactive. The call rests on the fitted dose curve; in most records, active means well fitted cell-killing curve with a large enough effect in the repeat runs; inconclusive means weak or mixed curves, or effect the other way; inactive means flat fitted curve, though single readings scatter.

We go through 40 compounds from PubChem BioAssay (Tox21).
On the % scale 0 is the no-effect control and ±100 the full control effect.

The nature of this experiment: qHTS RealTime-Glo MT Cell Viability Assay in HepG2 cells - 40 hour (AID 1224870). Further: nearly all actives have a fitted effect of over 50% in size. The note with it: RealTime-Glo luminescence; series mostly up to 76.8 µM; activity change, negative = cytotoxic: at the top concentration. The text has this: National Center for Advancing Translational Sciences [NCATS]
NIH Chemical Genomics Center [NCGC]
U.S. Environmental Protection Agency [EPA]
National Institutes of Environmental Health Sciences [NIEHS]
National Toxicology Program [NTP]
U.S. Food and Drug Administration [FDA]
Measure of cell viability is critical in the cell-base assay. Analysis of cell viability is necessary for the characterization of cell responses to cytotoxic drugs and environmental stress. A RealTime-Glo MT Cell Viability Assay to monitor cell viability in real time of continues cell culture during 40 hours of compound treatment was used to screen Tox21 10K library compounds in HepG2 cells. The RealTime-Glo MT Cell Viability Assay is a nonlytic, homogeneous, bioluminescent method to measure cell viability in real time using a simple, plate-based method. The assay involves adding NanoLuc luciferase and a cell-permeant prosubstrate to cells in culture. Viable cells reduce the proprietary prosubstrate to generate a substrate for NanoLuc luciferase. This substrate diffuses from cells into the surrounding culture medium, where it is rapidly used by the NanoLuc Enzyme to produce a luminescent signal. The signal correlates with the number of viable cells, making the assay well suited for cytotoxicity studies.
Tox21 Assay Protocol Summary:
The mixture of HepG2 cell suspension and reagents were dispensed at 600cells/6 ul/well in 1536-well tissue culture treated black solid bottom plates using a Multidrop dispenser. After the assay plates were incubated at a 37 C/5% CO2 incubator for 5 hours, 23 nL of compounds dissolved in DMSO, positive and negative controls was transferred to the assay plate by a pintool work station. The plates were incubated at 37 C for 40 hours. The luminescence intensity were measured at 0h, 8h, 16h, 24h, 32h and 40h time points using ViewLux plate reader during compound treatment.
As to `CC(C)Cn1cnc2c1c(=O)n(C)c(=O)n2C`, the “activity change, negative = cytotoxic” value is -0.323% [at 35.3 µM].
For the compound `Cc1ccc(C(C)NC(=O)[C@@H](NC(=O)OC(C)C)C(C)C)cc1` (stereo not given in full), the “activity change, negative = cytotoxic” value was -1.41%.
With `CCCCOC(=O)[C@H](C)O`, the “activity change, negative = cytotoxic” value was -1.34%.
As for `CC(N)CCCC(C)(C)O` (stereo not given), the “activity change, negative = cytotoxic” value was 0.014% [at 35.3 µM].
With `C=C(C)c1cccc(C(C)(C)N=C=O)c1`, the “activity change, negative = cytotoxic” value was -1.41%.
For `O=C(O)CCCCCC(=O)O`, the “activity change, negative = cytotoxic” value was 3.42%.
In the case of `CCC(C)OC(C)CC` (stereo not given), the “activity change, negative = cytotoxic” value was -3.92%.
Consider `CC(C)CO`, for which the “activity change, negative = cytotoxic” value was 2.55%.
For the compound `OC1OCCOC1O` (stereo not given), the “activity change, negative = cytotoxic” value was 0.792%.
In the case of `OC[C@H]1O[C@@H](O[C@@H]2[C@@H](CO)O[C@](O)(CO)[C@H]2O)[C@H](O)[C@@H](O)[C@H]1O`, the “activity change, negative = cytotoxic” value was 0.127% [at 35.3 µM].
In the case of `C[C@@H](O)C(=O)O`, the “activity change, negative = cytotoxic” value was 1.52%.
For the compound `CC1(C)O[C@H]2CC(=O)OC[C@]23[C@H]2CC[C@@]4(C)[C@H](c5ccoc5)OC(=O)[C@H]5O[C@]54[C@]2(C)C(=O)C[C@@H]13`, the “activity change, negative = cytotoxic” value is 5.04% [at 35.3 µM].
For `CC(=O)CCc1ccc(OC(C)=O)cc1` the value was -10.6%.
For `CCCCCCCCCCCCCCC(=O)NC(CO)CCCCCCCCCCCCCC` (stereo not given), the “activity change, negative = cytotoxic” value was 9.56%.
Regarding `CC1CC(=O)CC(C)(C)C1` (stereo not given), the “activity change, negative = cytotoxic” value is 0.82%.
`Cc1cc(C)c(C(=O)O)c(C)c1`: the “activity change, negative = cytotoxic” value is -3.09%.
For `O=C(CCCCC(=O)Nc1c(I)cc(I)c(C(=O)O)c1I)Nc1c(I)cc(I)c(C(=O)O)c1I` the value was 1.02% [at 35.3 µM].
Then `CO[C@@]1(NC(=O)Cc2cccs2)C(=O)N2C(C(=O)O)=C(COC(N)=O)CS[C@@H]21`, with 0.192% [at 35.3 µM]; and `C=CCSSCCC`, with -0.633%; and `ONc1ccccc1`, with -8.89%.
Turning to `CC(C)C1OCCN1CCOC(=O)NCCCCCCNC(=O)OCCN1CCOC1C(C)C` (stereo not given), the “activity change, negative = cytotoxic” value was -4.47%.
For `CCCCCCCCCCCCCCCCCC#N` the value was 9.85%; for `C=C(C)[C@@H]1CC=C(C)CC1`, -0.128%.
For `CCCC(=O)OC/C=C(\C)CCC=C(C)C` the value was 3.46%.
As for `CC(=O)CCC1=C(C)CCCC1(C)C`, the “activity change, negative = cytotoxic” value is 5.42%.
On to `OC1(c2ccc(Cl)cc2)CCNCC1`, for which the “activity change, negative = cytotoxic” value is 1.7% [at 35.3 µM].
As to `CO/N=C(/C(=O)N[C@@H]1C(=O)N2C(C(=O)[O-])=C(C[n+]3ccn4ncccc43)CS[C@H]12)c1nsc(N)n1`, the “activity change, negative = cytotoxic” value was 2.32% [at 35.3 µM].
`CCOc1cccc(N)c1`: the “activity change, negative = cytotoxic” value is 3.7%.
Then `Cc1ccc(C(=O)O)cc1[N+](=O)[O-]`, with 1.97%.
Then `NCCOCCN`, with 1.44%; and `c1ccc(-c2nn[nH]n2)cc1`, with 3.84%; and `C=CCN1C[C@H](C(=O)N(CCCN(C)C)C(=O)NCC)C[C@@H]2c3cccc4[nH]cc(c34)C[C@H]21`, with 0.466% [at 35.3 µM].
Consider `COC(=O)c1ccccc1C(=O)O`, for which the “activity change, negative = cytotoxic” value is 1.05%.
Consider `Cc1ccc2c(c1)C(=O)c1ccccc1C2=O`, for which the “activity change, negative = cytotoxic” value was -0.078%.
Then `CCCC(CC)c1ccccc1` (stereo not given), with 0.129%; and `C/C=C(\C)C(C)=O`, with 0.985%; and `CCCCCC/C=C/C(=O)OC`, with 0.771%.
For the compound `CC(=O)O[C@H]1C[C@@H]2CC[C@@]1(C)C2(C)C`, the “activity change, negative = cytotoxic” value is 0.156%.
Take `C[C@]12CCC(=O)C=C1CC[C@H]1[C@@H]3CC[C@](O)(C(=O)CO)[C@@]3(C)C[C@H](O)[C@@]12F`: the “activity change, negative = cytotoxic” value was 0.256% [at 35.3 µM].
Turning to `CC(O)COC(C)(C)C` (stereo not given), the “activity change, negative = cytotoxic” value is 4.06%.
